Bioassay records as filed in PubChem BioAssay.
C diff HTS: inhibitors of Clostridium difficile growth; Clostridium difficile clinical isolate growth, OD600, 24 h; hits give low values; growth activity, negative = inhibition, % at 16 µg/mL (by protocol); 86,000 compounds, 0.25% hits;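 active means mean growth activity at or below -80% and every replicate also at or below -80%; inconclusive means mean at or below -80% but some replicate above -80%; inactive means mean growth activity above -80%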;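 further: 0% = DMSO wells and -100% = levofloxacin 16 µg/mL wells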
T cruzi growth-1: T. cruzi proliferation inhibition | AID 624255 | 77,000 compounds, 5.9% hits | inhibition, % at 8.34 µM | T. cruzi beta-gal in NIH3T3, GalScreen luminescence, 90 h;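 active means mean inhibition above about 93%, with at least 55% of replicates each passing it, limit read from the data, passing the limit was not always enough; inconclusive means only one of those two conditions holds; inactive means neither condition holds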
Pf Dd2 inh: P. falciparum Dd2 growth inhibition. SYBR Green, 72 h; hits give low values. activity change, % at 10 µM. 94,000 compounds, 2.3% hits; in the data active means activity change below about -80%; inconclusive means no clear call, values can overlap the other calls
T cruzi growth-2: Trypanosoma cruzi proliferation inhibition | 5,600 compounds, 72% hits | T. cruzi beta-gal in NIH3T3, GalScreen luminescence, 90 h | AID 651739 | inhibition, % at 8.35 µM | shares compounds with T cruzi growth-1;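 active means mean replicate inhibition above about 95% and at least 55% of replicates individually reaching it, limit read from the data; inconclusive means only one of the two criteria is met; inactive means neither criterion is met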
T cruzi growth-3: Trypanosoma cruzi proliferation inhibition | shares compounds with T cruzi growth-1 | T. cruzi beta-gal in NIH3T3, GalScreen luminescence, 90 h | inhibition, % at 2.09 µM | 5,600 compounds, 21% hits;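 active means mean inhibition above about 95%, with at least 55% of replicates also reaching it, limit read from the data; inconclusive means meets just one of the two conditions; inactive means meets neither condition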;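 further: plate controls were neutral control median for no effect and positive control median for full effect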
3T3 cytotox: cytotoxicity in mouse NIH/3T3 fibroblasts; shares compounds with T cruzi growth-1; NIH/3T3 viability, CellTiter-Glo ATP luminescence, 90 h; cytotoxicity (signal decrease), % at 8.35 µM; 5,600 compounds, 14% hits;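 active means mean signal decrease across replicates above about 35% based on untreated-well scatter, with enough replicates individually passing, limit read from the data; inconclusive means no rule stated though some were filed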;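 further: 0% = median of neutral control wells and 100% = median of positive control wells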
NIH3T3 tox 2: kills mouse NIH/3T3 fibroblasts; inhibition, % at 24.9 µM; NIH/3T3 viability, CellTiter-Glo ATP luminescence, 90 h; 5,600 compounds, 56% hits; shares compounds with T cruzi growth-1;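 active means mean loss of cell viability signal at or above a set limit, and enough replicates individually reaching it; inconclusive means meets only the mean limit or only the replicate share; inactive means meets neither condition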;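 further: 0% = median of neutral control wells and 100% = median of positive control wells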
Active calls of the source: *. The list is not random: actives were taken first. Their share in the collection is about 6.8%.

Screening CC(C)NC(=O)Nc1ccc2c(c1)C(=O)N([C@H](C)CO)C[C@@H](C)[C@H](CN(C)C(=O)Nc1ccc(F)cc1)O2 returned C diff HTS -5, T cruzi growth-1 19 and Pf Dd2 inh 24.
COc1ccc(C#Cc2ccc3c(c2)O[C@H](CN(C)C)[C@@H](C)CN([C@H](C)CO)S3(=O)=O)cc1 was read as C diff HTS 2, T cruzi growth-1 93 and Pf Dd2 inh -24.
Screening C[C@@H]1CN([C@H](C)CO)S(=O)(=O)c2ccc(C#CC3CCCC3)cc2O[C@H]1CN(C)C(=O)Cc1ccccc1 returned C diff HTS -11, T cruzi growth-1 113*, Pf Dd2 inh inconclusive, T cruzi growth-2 106*, T cruzi growth-3 68, 3T3 cytotox 3 and NIH3T3 tox 2 105*.
Screening CCc1cnc(N2[C@@H](C#N)[C@@H](c3ccc(C4=CCCCC4)cc3)[C@@H]2CO)s1 returned C diff HTS 8, T cruzi growth-1 100*, Pf Dd2 inh 2, T cruzi growth-2 96*, T cruzi growth-3 91, 3T3 cytotox inconclusive and NIH3T3 tox 2 60*.
C[C@@H]1CN([C@@H](C)CO)C(=O)c2c(c3ccccc3n2C)-c2ccccc2CO[C@@H]1CN(C)C(=O)Nc1ccnc(N2CCOCC2)c1 was read as C diff HTS -8 and Pf Dd2 inh -3.
`C[C@H](CO)N1C[C@H](C)[C@H](CN(C)S(=O)(=O)c2ccccc2)Oc2ccc(NC(=O)Nc3ccc4c(c3)OCO4)cc2C1=O` gave C diff HTS 1, T cruzi growth-1 -53 and Pf Dd2 inh -3.
`C[C@@H]1CN([C@@H](C)CO)S(=O)(=O)c2ccc(-c3ccccc3)cc2O[C@H]1CN(C)S(=O)(=O)c1ccccc1F` gave C diff HTS -1, T cruzi growth-1 124*, Pf Dd2 inh -84*, T cruzi growth-2 99*, T cruzi growth-3 105*, 3T3 cytotox 56* and NIH3T3 tox 2 66*.
Screening CCCNC(=O)C[C@@H]1CC[C@H]2[C@@H](COC[C@H](O)CN2C(=O)c2cccnc2)O1 returned C diff HTS 4, T cruzi growth-1 -16 and Pf Dd2 inh 7.
For Cn1cnc(S(=O)(=O)N2CCCCN3[C@H](C2)[C@@H](c2ccc(C#CC4CCCC4)cc2)[C@@H]3CO)c1 the results were C diff HTS -10, T cruzi growth-1 76 and Pf Dd2 inh -34.
For C/C=C/c1ccc([C@@H]2[C@H](CO)N3CCCCN(S(=O)(=O)c4ccccc4)C[C@@H]23)cc1 the results were C diff HTS -2, T cruzi growth-1 69 and Pf Dd2 inh -64.
CC(C)C#Cc1ccc([C@H]2[C@H]3CN(C(=O)Nc4ccccc4)CCCCN3[C@H]2CO)cc1 was read as C diff HTS 6, T cruzi growth-1 49 and Pf Dd2 inh -32.
C[C@H]1CN([C@@H](C)CO)C(=O)c2cc(/C=C/c3ccccc3)cnc2O[C@@H]1CN(C)Cc1ccncc1 was read as C diff HTS 0, T cruzi growth-1 85 and Pf Dd2 inh -32.
`COc1cccc(-c2ccc3c(c2)O[C@@H](CN(C)Cc2cncnc2)[C@H](C)CN([C@H](C)CO)S3(=O)=O)c1` gave C diff HTS -3, T cruzi growth-1 inconclusive, Pf Dd2 inh -19, T cruzi growth-2 inconclusive, T cruzi growth-3 64, 3T3 cytotox 39* and NIH3T3 tox 2 72*.
For C[C@@H]1CCCCO[C@H](CN(C)C(=O)C2CCCCC2)[C@@H](C)CN([C@H](C)CO)C(=O)c2cc(NC(=O)Nc3cccc4ccccc34)ccc2O1 the results were C diff HTS 2, T cruzi growth-1 inconclusive, Pf Dd2 inh -57, T cruzi growth-2 102*, T cruzi growth-3 7, 3T3 cytotox -1 and NIH3T3 tox 2 -38.
OC[C@H]1[C@H](c2ccc(C#CC3CC3)cc2)[C@H]2CN(CCC(F)(F)F)CCCCN21 was read as C diff HTS 19, T cruzi growth-1 98*, Pf Dd2 inh 1, T cruzi growth-2 111*, T cruzi growth-3 32, 3T3 cytotox 34 and NIH3T3 tox 2 106*.
C[C@@H]1CN([C@@H](C)CO)C(=O)c2cc(N(C)C)ccc2O[C@H]1CN(C)S(=O)(=O)c1ccccc1 was read as C diff HTS 1, T cruzi growth-1 38 and Pf Dd2 inh 5.
